Source: PubChem
HSP90 refold inh – HSP90 inhibitors, primary screen, cell lysate, luminescence; 290,000 tested, 0.91% active; Rabbit reticulocyte lysate, luciferase refolding luminescence, 3 h; Heat shock protein HSP 90 (rabbit reticulocyte lysate; luciferase refolding); inhibition, % at 5.6 µM;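 active = inhibition above the screen-wide mean plus 3 SD, computed separately per campaign, cut at about 16% in these data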;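 also: 0% = DMSO wells and 100% = 60 µM geldanamycin wells; inhibitors lower the luminescence because luciferase stays unfolded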
Peg3 prom inh – Peg3 promoter-driven luciferase inhibitors, primary screen, cell-based, HeLa, luciferase luminescence; inhibition, % at 20 µM; 360,000 tested, 1.7% active; HeLa PEG-Prom luciferase reporter, overnight;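 active = inhibition of at least 50% at 20 µM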
Mdm2 MdmX PPI – inhibitors of human Mdm2-MdmX association, primary screen, cell-based, luminescence, split luciferase, SaOS-2, uHTS; Protein Mdm4 (Homo sapiens) + E3 ubiquitin-protein ligase Mdm2 (Homo sapiens), …; SaOS-2 split-luciferase Mdm2/MdmX complementation; inhibition, % at 8 µM; 330,000 tested, 3% active; AID 485346, 2010;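 active = inhibition of at least 50% at 8 µM in the primary screen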
CF NFkB block – inhibitors of PAF-induced NF-kB signaling, primary screen, cell-based, GFP fluorescence, uHTS; KKLEB NF-kB-GFP reporter, GFP fluorescence overnight; inhibition, % at 5 µM; 360,000 tested, 0.86% active;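 active = at least 50% inhibition at 5 µM, scaled per plate between neutral and stimulator controls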;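 also: PAF is a Pseudomonas aeruginosa culture filtrate used as stimulus; plate controls were PAF-stimulated DMSO wells for no effect and unstimulated DMSO wells for full effect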
KKLEB tox – cytotoxicity in KKLEB CF airway cells, primary screen, cytotoxicity control for CF NF-kB inhibitor project, cell-based, uHTS, fluorescence assay plates. KKLEB CF airway cells viability, ATPlite luminescence, overnight; stronger effect = lower value; cells stimulated with P. aeruginosa culture filtrate. activity change (cytotoxicity), % at 5 µM. 360,000 tested, 0.36% active. AID 602141, 2011;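 active = corrected activity change at or below -50% at 5 µM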
LGR2 antag – inhibitors of bursicon-induced LGR2 CRE-luciferase signal, primary screen, cell-based, HEK293, CRE-luciferase reporter, bursicon stimulation | 380,000 tested, 0.35% active | AID 720647, 2013 | inhibition, % at 9.99 µM | bursicon-stimulated, 4 h;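 active = drop in luminescence signal, shown as inhibition above about 50% in the replicate tests, limit read from the data, passing the limit was not always enough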;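 also: agonist challenge used bursicon conditioned medium at about half maximal strength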
Mdm2 MdmX conf – Mdm2-MdmX complex disruptors, retested hits, confirmation, luminescence, single concentration | shares compounds with Mdm2 MdmX PPI | Mdm2-MdmX binding, luminescent assay | inhibition, % at 8 µM | 10,000 tested, 55% active; in the data active = inhibition above about 40%
Full FLuc ctr – full-length luciferase signal inhibition, confirmation, counter-screen for Mdm2/MdmX interaction inhibitor project, cell-based, single concentration, SaOS-2. inhibition, % at 8 µM. AID 504607, 2011. SaOS-2 full-length luciferase counterscreen, luminescence. 6,200 tested, 77% active. shares compounds with Mdm2 MdmX PPI;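 active = mean inhibition at 8 µM reaching about 37%, which flags the compound as non-specific, limit read from the data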;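 also: p53-null SaOS-2 cells with luciferase driven by a doxycycline-inducible promoter; compound on cells about two nights before reading with doxycycline added after day one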
Numbers without * were called inactive. An excerpt weighted towards active compounds, which were near 3.6% of everything screened.

What do the screens show for `COc1ccc(C#Cc2ccc3c(c2)[C@H]2[C@H](CCN2C(=O)c2ccccc2F)[C@H](CO)N3)cc1`?
LGR2 antag: 2.0

What do the screens show for `COC(=O)c1c(C)[nH]c(C(=O)N2CCN(c3ccc(OC)cc3)CC2)c1C`?
HSP90 refold inh: 0.6; LGR2 antag: 3.0

Results for COCC(=O)N1[C@H](CO)[C@@H]2c3ccccc3N(C(=O)NC(C)C)C[C@@H]21 ?
LGR2 antag: 8.2

What do the screens show for `Cn1nc(C(=O)Nc2nc(-c3ccccn3)cs2)c2ccccc2c1=O`?
Peg3 prom inh: 11.3; Mdm2 MdmX PPI: 25.4; CF NFkB block: -3.5; KKLEB tox: -6.5; LGR2 antag: -5.1

How did CO[C@@H]1CN(C)C(=O)c2cc(NC(=O)C3CC3)ccc2OC[C@@H](C)N(C(=O)CN2CCOCC2)C[C@H]1C do in these assays?
LGR2 antag: -7.5

How did COCC(=O)Nc1ccc2c(c1)C(=O)N(C)[C@@H]1CC[C@@H](CC(=O)NCCc3ccncc3)O[C@@H]1CO2 do in these assays?
LGR2 antag: 6.8

What do the screens show for `Cc1cccc(/C=N/NC(=O)c2c(-c3ccccc3)noc2C)c1O`?
HSP90 refold inh: -4.3; Peg3 prom inh: 49.8; Mdm2 MdmX PPI: 66.7*; CF NFkB block: 7.9; KKLEB tox: -2.4; LGR2 antag: 18.5; Mdm2 MdmX conf: 69.0*; Full FLuc ctr: 35.6

What do the screens show for `Cc1ccc(Nc2cc(C)nc(NCc3ccccc3)n2)cc1`?
HSP90 refold inh: -0.6; Peg3 prom inh: 73.3*; Mdm2 MdmX PPI: 56.8*; CF NFkB block: 37.1; KKLEB tox: -29.2; Mdm2 MdmX conf: 35.1

What do the screens show for `CCc1c(C)[nH]n(-c2nc(-c3ccccc3)cs2)c1=O`?
HSP90 refold inh: -4.3; Peg3 prom inh: -59.8; Mdm2 MdmX PPI: -28.7; CF NFkB block: -9.0; KKLEB tox: 17.7; LGR2 antag: -17.6

How did CC(=O)Nc1cccc(NC(=O)Nc2cccc3ccccc23)c1 do in these assays?
HSP90 refold inh: 0.8; Peg3 prom inh: -29.9; Mdm2 MdmX PPI: 0.5; CF NFkB block: -24.7; KKLEB tox: 1.2; LGR2 antag: 1.4

How did Oc1ccccc1-c1nc(NCc2cccnc2)c2ccccc2n1 do in these assays?
HSP90 refold inh: 4.0; Peg3 prom inh: 4.1; Mdm2 MdmX PPI: 70.0*; CF NFkB block: 11.8; KKLEB tox: -3.4; LGR2 antag: 28.2; Mdm2 MdmX conf: 49.5*; Full FLuc ctr: 77.9*

Results for Cc1sc2ncnc(N3CCC(C(=O)Nc4sc5c(c4C(N)=O)CCC(C)C5)CC3)c2c1C (stereo unspecified) ?
Peg3 prom inh: 5.0; Mdm2 MdmX PPI: 62.1*; CF NFkB block: 49.6; KKLEB tox: -16.9; LGR2 antag: 30.5; Mdm2 MdmX conf: 69.8*; Full FLuc ctr: 41.8*

How did O=C(NCc1cccs1)C1CC1 do in these assays?
HSP90 refold inh: 0.5; Peg3 prom inh: 1.7; Mdm2 MdmX PPI: -6.4; CF NFkB block: -6.9; KKLEB tox: -10.7; LGR2 antag: 9.9

How did C[C@@H](O)CNC(=O)c1[nH]cnc1C(=O)Nc1ccc(CNC(=O)OC(C)(C)C)cc1 do in these assays?
Peg3 prom inh: 27.7; CF NFkB block: -6.6; KKLEB tox: 7.5; LGR2 antag: -14.0

Results for CCOC(=O)[C@H]1[C@H]2COc3ccc(Cl)cc3[C@@H]2N2C(=O)c3ccc(Cl)cc3NC(=O)[C@@]12C ?
Peg3 prom inh: 17.8; Mdm2 MdmX PPI: 53.1*; CF NFkB block: 7.2; KKLEB tox: 2.6; LGR2 antag: 27.3; Mdm2 MdmX conf: 24.9

How did O=C(CSc1nc2ccc(Nc3nc(N4CCOCC4)nc(N4CCOCC4)n3)cc2s1)Nc1ccccc1Cl do in these assays?
HSP90 refold inh: -1.7; Peg3 prom inh: -15.8; Mdm2 MdmX PPI: 89.4*; CF NFkB block: 39.1; KKLEB tox: -44.3; LGR2 antag: 16.2; Mdm2 MdmX conf: 38.0; Full FLuc ctr: 88.0*

What do the screens show for `CCCCCCCCCCCCCCCC[n+]1ccc(C(N)=O)cc1`?
HSP90 refold inh: 3.2; Peg3 prom inh: 98.4*; Mdm2 MdmX PPI: 78.1*; CF NFkB block: 62.6*; KKLEB tox: -69.0*; LGR2 antag: 15.7; Mdm2 MdmX conf: 77.0*; Full FLuc ctr: 57.4*

How did CC(C)(C)c1ccc(C(=O)NNC(=O)c2ccc(Cl)cc2)cc1 do in these assays?
HSP90 refold inh: 0.4; Peg3 prom inh: -6.8; Mdm2 MdmX PPI: -4.8; CF NFkB block: -11.6; KKLEB tox: -20.1; LGR2 antag: -21.5

Results for C[C@H](CO)N1C[C@H](C)[C@H](CN(C)S(=O)(=O)c2cn(C)cn2)Oc2ccc(NC(=O)CCC(F)(F)F)cc2C1=O ?
LGR2 antag: 0.7

How did CCN1C(N(C)CCc2c[nH]c3ccccc23)=N[C@@H](c2cccc(C(F)(F)F)c2)C(C(=O)OC)=C1C do in these assays?
Peg3 prom inh: 111.1*; Mdm2 MdmX PPI: 87.9*; CF NFkB block: 23.0; KKLEB tox: -23.8; Mdm2 MdmX conf: 40.7*; Full FLuc ctr: 43.6*

What do the screens show for `Cc1cc(C(=O)Nc2cccc3c2O[C@@H](CN(C)CC2CC2)[C@@H](C)CN([C@@H](C)CO)C3=O)n(C)n1`?
LGR2 antag: 2.2

What do the screens show for `O=C1/C(=C/c2ccccc2O)SC(=S)N1Cc1cccnc1`?
HSP90 refold inh: 1.2; Peg3 prom inh: 108.5*; Mdm2 MdmX PPI: 72.5*; CF NFkB block: 51.1*; KKLEB tox: 0.4; LGR2 antag: 82.8*; Mdm2 MdmX conf: 5.0

How did COc1ccc(/C=C/C(=O)OCC(=O)Nc2cc3oc4ccccc4c3cc2OC)cc1 do in these assays?
HSP90 refold inh: -0.8; Mdm2 MdmX PPI: 81.7*; LGR2 antag: 0.7; Mdm2 MdmX conf: -16.6

Results for CCCCCc1ccc(OCCC[n+]2ccccc2)c(CCCCC)c1 ?
HSP90 refold inh: 11.8; Peg3 prom inh: 106.6*; Mdm2 MdmX PPI: 88.6*; CF NFkB block: 84.7*; KKLEB tox: -91.1*; LGR2 antag: 14.5; Mdm2 MdmX conf: 75.7*; Full FLuc ctr: 21.7
